Compounds without any hit were thinned out: in the full panel of roughly 83,000, 20% have a hit.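 Growth was measured after 48 h exposure to one concentration of compound in 96-well plates. Values under 10 count as active.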 Unmarked numbers belong to inactive results. The source made the active and inactive calls.
What was measured:
Assay in all cases: NCI-60 one-dose screen, 48 h (100 = growth as untreated, 0 = no growth, -100 = all killed)
Settings in all cases: 10 µM
[1] = system: NCI-H23 lung
[2] = system: NCI-H226 lung
[3] = system: NCI-H322M lung
[4] = system: HOP-62 NSCLC
[5] = system: NCI-H460 lung
[6] = system: HOP-92 NSCLC
[7] = system: NCI-H522 lung
[8] = system: A549/ATCC NSCLC
[9] = system: 786-0 renal
[10] = system: COLO 205 colon
[11] = system: DU-145 prostate
[12] = system: K-562 leukemia
[13] = system: MALME-3M melanoma
[14] = system: RXF 393 renal
[15] = system: SF-268 CNS
[16] = system: SF-295 CNS
[17] = system: SF-539 CNS
[18] = system: UACC-257 melanoma
[19] = system: M14 melanoma
[20] = system: MDA-MB-231 breast

| SMILES | growth [1] | growth [2] | growth [3] [%] | growth [4] [%] | growth [5] | growth [6] | growth [7] | growth [8] [%] | growth [9] | growth [10] | growth [11] | growth [12] | growth [13] | growth [14] | growth [15] | growth [16] | growth [17] | growth [18] | growth [19] | growth [20] |
| --- | --- | --- | --- | --- | --- | --- | --- | --- | --- | --- | --- | --- | --- | --- | --- | --- | --- | --- | --- | --- |
| O=c1nc(-c2ccccc2)cc(-c2cc3ccccc3nc2Cl)[nH]1 | 33.6% | 35.6% | 64.4 | 42.5 | 2.46% (active) | 41.8% | 51.2% | 68.9 | -19.8% (active) | 45% | 38.4% | -11.9% (active) | 54.9% | -16.1% (active) | 38.2% | 42.2% | -47.4% (active) | 91.2% | 38.6% |  |
| C=CC(=O)Nc1nc(-c2cccc(NS(=O)(=O)c3cccc4c(N(C)C)cccc34)c2)cs1 | -3.14% (active) | 6.89% (active) | 56.2 | 31.2 | -32.8% (active) | -49.2% (active) | -76.9% (active) | 19.3 | -82.5% (active) | -56.3% (active) | 3.39% (active) |  | -76.1% (active) | -98.7% (active) | 0.14% (active) | 37.8% | -100% (active) | -29.3% (active) | -78.7% (active) | -63.8% (active) |
| COc1ccc(-c2nc(S(=O)(=O)c3ccc(C)cc3)c(S(C)(=O)=O)o2)cc1 | -78.1% (active) | 72.1% | 89.6 | 84 | 4.05% (active) | -75% (active) | -96.6% (active) | 81.2 | -33.4% (active) | -88.7% (active) | -99.1% (active) |  | -95.5% (active) | -95.1% (active) | -37% (active) | 78.4% | -100% (active) | -84.6% (active) | -31.9% (active) | -92.4% (active) |
| CN1CCN(c2ccc(Nc3nc(NCCNC(=O)c4ccc(C(F)(F)F)cc4)c4sccc4n3)cc2)CC1 | 49.3% | 72.3% | 28.3 | 19.4 | 16.7% | -15.3% (active) | 24.6% | 28.1 | -56.6% (active) | -87.6% (active) | 45.7% |  | -100% (active) | -82.2% (active) | 21.8% | -62.7% (active) | -99.7% (active) | -93.4% (active) | -54.4% (active) | -36.1% (active) |
| CN1CCN(c2ccc(Nc3nc(NCCCNC(=O)c4ccccc4)c4sccc4n3)cc2)CC1 | 82.5% | 84.6% | 84.2 | 93.5 | 67.6% | 69.3% | 91.5% | 72.5 | 24.9% | 93.8% | 75.5% |  | 46.1% | 2.61% (active) | 77.6% | 85.9% | -89.5% (active) | 32.5% | 38.6% | 88.6% |
| COc1ccc2nc(Cl)c(-c3cc(-c4ccccc4)nc(=S)[nH]3)cc2c1 | 72.6% | 80.2% | 89.4 | 75.7 | 90.4% | 54.1% | 37% | 93.6 | 78% | 72.6% | 72.6% | 24.8% | 45.3% | 46.2% | 67.9% | 50.9% | 63.5% | 38.2% | 16.5% |  |
| Cc1ccc(-c2nc3ccc(C(=O)N=Nc4c(O)[nH]c5ccc([N+](=O)[O-])cc45)cc3[nH]2)cc1 | 64.6% | 45.4% | 105 | 88.5 | 103% | 44.3% | 78.3% | 98 | 85.2% | 70.9% | 47.8% |  | 57.5% | 83.5% | 60.1% | 93.5% | 52.7% | 84.8% | 73.8% | 66.9% |

From PubChem BioAssay (NCI)
